target: RGS6; assay: pooled miR-30 sensor sort-seq; sequence = guide strand; details: shRNA
Also: reference of the scale not given here.

| Sequence | sensor-assay potency score (higher = more potent) |
| --- | --- |
| TTGGCTGAGTACATGCACCGGG | 0.473 |
| TTTCAAACAATGTCTGTCGATC | -0.513 |
| TAATCTGCCAGTTCCAGCCTTG | -0.407 |
| TTTGACACACACACACAGGGAA | 0.653 |
| TTATTTTGCATTGTCCTCTTAC | -0.243 |
| TCTGTCTTGTCTTTTTTCCGGT | 0.0231 |
| TTCTGCTTCATAATCTGCCAGT | -0.422 |
| TCAAACGTCGACATTTTCGGAT | -0.513 |
| TAATCTCAAGTGATAGTCGTGA | 0.294 |
| TTTTCAAACAATGTCTGTCGAT | -0.396 |
| TAAACTTTCAGCCACTTTGGAC | -0.804 |
| TTGTCATCTTGCATCTTTGTAA | -0.676 |

From the OligoGym collection
